# Assay results reported in the supplement of paper PMC7669877.
# ± gives the uncertainty stated by the source.
# Tested on: Candidatus Liberibacter solanacearum in potato hairy roots
# Assay: relative CLso titer (% of untreated control); higher = less inhibition of bacterial titer
# Conditions: 10 µM; 72 h
# Method: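 Primary screen of ~220 Spectrum collection (MicroSource) compounds at 10 µM (0.1% DMSO) on Candidatus Liberibacter solanacearum-infected potato hairy roots in multi-well plates (Gamborg B-5 medium, vacuum infiltrated, 21 °C, dark, 72 h). CLso titer was measured by qPCR of 16S rDNA normalised to potato RPL2 (2^-ddCq), pairwise-standardised against untreated controls, averaged over two biological replicates and expressed as % of untreated.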
row,SMILES,relative CLso titer [%]
1,CC1=C(/C=C/C(C)=C/C=C/C(C)=C/C(=O)O)C(C)(C)CCC1,132 ± 9.7
2,CC1(C)OC(=O)C(OCC2CC2)=C1c1ccc(S(C)(=O)=O)cc1,53.8 ± 6.5
3,CCCCOc1ccc(C(=O)CCN2CCCCC2)cc1,156 ± 14
4,Cc1ccc(C(=O)Nc2ccc(S(=O)(=O)O)c3cc(S(=O)(=O)O)cc(S(=O)(=O)O)c23)cc1NC(=O)c1cccc(NC(=O)Nc2cccc(C(=O)Nc3cc(C(=O)Nc4ccc(S(=O)(=O)O)c5cc(S(=O)(=O)O)cc(S(=O)(=O)O)c45)ccc3C)c2)c1,141 ± 37
5,CN(C)CCC=C1c2ccccc2CCc2ccccc21,49 ± 2.5
6,NS(=O)(=O)c1cc2c(cc1Cl)N=CNS2(=O)=O,31 ± 2.7
7,CC(=O)OCC1=C(C(=O)O)N2C(=O)[C@@H](NC(=O)CSc3ccncc3)[C@H]2SC1,70.6 ± 0.88
8,CO[C@@]12[C@H](COC(N)=O)C3=C(C(=O)C(C)=C(N)C3=O)N1C[C@@H]1N[C@@H]12,85 ± 10
9,COc1ccc(C[C@H](N)C(=O)N[C@H]2[C@@H](O)[C@H](n3cnc4c(N(C)C)ncnc43)O[C@@H]2CO)cc1,91.8 ± 5.9
10,CNC[C@H](O)c1ccc(O)c(O)c1,173 ± 86
11,C[C@@H]1C[C@H]2[C@@H]3CCC4=CC(=O)C=C[C@]4(C)[C@@]3(F)[C@@H](O)C[C@]2(C)[C@@]1(O)C(=O)COP(=O)(O)O,137 ± 29
12,C[N+](C)(C)CCOC(N)=O,41.99 ± 0.24
13,CCC[C@@H]1C[C@@H](C(=O)N[C@@H]([C@H]2O[C@H](SC)[C@H](O)[C@@H](O)[C@H]2O)[C@H](C)Cl)N(C)C1,80.1 ± 32
14,Cc1cn([C@H]2C[C@H](N=[N+]=[N-])[C@@H](CO)O2)c(=O)[nH]c1=O,52.6 ± 7.3
15,CCN(CCCCOC(=O)c1ccc(OC)c(OC)c1)C(C)Cc1ccc(OC)cc1 (centres undefined),94.6 ± 34
16,O=S(=O)(O)CCS,110 ± 3.6
17,O=C(N[C@H](CO)[C@H](O)c1ccc([N+](=O)[O-])cc1)C(Cl)Cl,57.2 ± 12

row,SMILES,relative CLso titer [%]
1,C[n+]1cc2c3c(ccc2c2ccc4cc5c(cc4c21)OCO5)OCO3,86.7 ± 34
2,Nc1ccc(S(=O)(=O)Nc2cnc3ccccc3n2)cc1,80.23 ± 0.64
3,C[C@@H]1O[C@@H]1P(=O)(O)O,155 ± 15
4,CC1=C(/C=C/C(C)=C/C=C/C(C)=C/CO)C(C)(C)CCC1,195 ± 25
5,Cn1c(=O)c2c(ncn2C)n(C)c1=O,42.2 ± 4.3
6,N=C(N)NC(=O)c1nc(Cl)c(N)nc1N,54.7 ± 1.4
7,Nc1ncn([C@@H]2O[C@H](CO)[C@@H](O)[C@H]2O)c(=O)n1,64.8 ± 5.8
8,Clc1cccc(Cl)c1NC1=NCCN1,55.5 ± 4.1
9,Cc1cc(-c2ccccc2)nnc1NCCN1CCOCC1,86.8 ± 63
10,CCN(CCCc1ccccc1)CCCc1ccccc1,66.9 ± 21
11,OCC(S)CS (centres undefined),67.2 ± 36
12,NCCCCCC(=O)O,39.2 ± 4.1
13,CN(CCOc1ccc(CC2SC(=O)NC2=O)cc1)c1ccccn1 (centres undefined),87.5 ± 30
14,C/C=C(/C(=C/C)c1ccc(O)cc1)c1ccc(O)cc1,108 ± 17
15,CC1=C(/C=C/C(C)=C/C=C/C(C)=C\C(=O)O)C(C)(C)CCC1,80.8 ± 13
16,Cc1cccc(Nc2ccccc2C(=O)O)c1C,98.7 ± 20
17,CN(C)/N=N/c1[nH]cnc1C(N)=O,84.5 ± 19
